# CYP2C9 activ: increases human cytochrome P450 2C9 activity. activation factor at 5 µM. 96,000 compounds, 1.4% hits. recombinant CYP2C9, luciferin-H conversion, luminescence; hits give high values; factor 1 = untreated enzyme, 0 = blocked;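 active = activation factor of 2 or more for CYP2C9 at a 5 µM dose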;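 also: 0 = sulfaphenazole-blocked wells and 1 = vehicle-only wells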
# CYP2C9 inhib: human CYP2C9 inhibition | inhibition, % at 5 µM | P11712 | CYP2C9 Supersomes, luciferin-H conversion, luminescence | 96,000 compounds, 20% hits;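 active = blocking of liver enzyme CYP2C9 beyond about 50% at 5 µM, limit read from the data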
# Pyk2 oligo antag: antagonists of human Pyk2 oligomerization. Q14289. Q293 cells, Pyk2 FERM NanoBiT luminescence; hits give low values. z-score (the deposit names both 25 µM and 10 µM). 99,000 compounds, 0.83% hits. AID 1347419;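 active = Z-score of -3 or lower, scaled per plate to the spread of control and sample wells; inactive = z-score above -3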;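 also: negative z-score means lost luminescence so less FERM oligomerization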
# Target sequence (Q14289 whole entry, looked up): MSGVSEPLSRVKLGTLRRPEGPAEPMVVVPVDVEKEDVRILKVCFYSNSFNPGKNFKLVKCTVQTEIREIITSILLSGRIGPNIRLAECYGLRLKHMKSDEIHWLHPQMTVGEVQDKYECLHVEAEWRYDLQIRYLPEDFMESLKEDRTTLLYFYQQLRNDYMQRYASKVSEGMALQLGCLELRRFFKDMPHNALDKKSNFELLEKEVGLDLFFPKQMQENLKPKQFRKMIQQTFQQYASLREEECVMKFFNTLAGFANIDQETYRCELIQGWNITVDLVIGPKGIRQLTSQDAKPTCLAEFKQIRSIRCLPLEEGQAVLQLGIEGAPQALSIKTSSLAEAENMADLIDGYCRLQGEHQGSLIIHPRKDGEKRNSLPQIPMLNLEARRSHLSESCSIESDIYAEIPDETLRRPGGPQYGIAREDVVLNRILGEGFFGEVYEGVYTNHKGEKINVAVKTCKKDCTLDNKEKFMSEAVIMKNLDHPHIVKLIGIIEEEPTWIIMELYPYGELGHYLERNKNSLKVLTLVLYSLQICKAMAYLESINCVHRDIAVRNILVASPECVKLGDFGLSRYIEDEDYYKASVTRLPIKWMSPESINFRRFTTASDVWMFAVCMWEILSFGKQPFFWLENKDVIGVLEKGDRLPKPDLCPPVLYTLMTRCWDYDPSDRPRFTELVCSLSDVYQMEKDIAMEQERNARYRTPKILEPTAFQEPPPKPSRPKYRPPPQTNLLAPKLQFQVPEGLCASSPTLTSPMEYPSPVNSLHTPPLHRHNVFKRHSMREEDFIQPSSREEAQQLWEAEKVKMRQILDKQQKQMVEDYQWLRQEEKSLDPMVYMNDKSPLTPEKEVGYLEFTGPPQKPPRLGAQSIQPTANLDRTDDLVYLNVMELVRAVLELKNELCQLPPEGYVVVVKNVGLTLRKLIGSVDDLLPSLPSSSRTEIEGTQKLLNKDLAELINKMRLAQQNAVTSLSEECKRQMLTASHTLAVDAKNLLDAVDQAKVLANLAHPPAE
# Cav3 T inh: blocks human Cav3.2 T-type calcium channel. O95180. Cav3.2-expressing cells, Fluo-4 calcium fluorescence FDSS; hits give low values. B-score at 10 µM. 100,000 compounds, 4% hits;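 active = single-dose well whose peak fluorescence ratio is a statistical outlier from its plate by either plate-standardised score or position-corrected B-score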
# CYP2C19 inhib: blocks human cytochrome P450 2C19 | 96,000 compounds, 21% hits | P33261 | AID 778 | CYP2C19 Supersomes, luciferin-H EGE luminescence, 30 min | inhibition, % at 5 µM;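 active = CYP2C19 inhibition above a set limit at 5 µM in the primary screen, cut at about 50% in these data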;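 also: plate controls were negative control wells for no effect and 2.5 mM tranylcypromine positive control for full effect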
# CYP2C19 act: increases human CYP2C19 enzyme activity. AID 1025. activation factor at 5 µM. P33261. 96,000 tested, under 10 active. recombinant CYP2C19, luciferin-H EGE luminescence; hits give high values; 0 = fully inhibited enzyme, 1 = untreated enzyme;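 active = activation factor of at least 2 at 5 µM in the primary screen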;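 also: 0 = wells with 2.5 mM tranylcypromine and 1 = vehicle-only wells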
# An asterisk follows results filed as active; . = no result shown. Sampled rows, rich in hits. Any-hit rate of the full collection: about 27%.
SMILES,CYP2C9 activ,CYP2C9 inhib,Pyk2 oligo antag,Cav3 T inh,CYP2C19 inhib,CYP2C19 act
CCc1ccc(NC(=O)N(CCCN2CCOCC2)Cc2cccs2)cc1,0.4,59*,.,.,36,0.6
CC1CCN(C(c2ccc(N(C)C)cc2)c2nnnn2C(C)(C)C)CC1 (stereo not drawn),0.8,23,0.41,.,60*,0.4
COc1ccc(-c2cc(-c3ccccc3O)[nH]n2)cc1,0.5,47,-1,-0.13,27,0.7
Oc1ccccc1-c1nc2cnccn2c1Nc1ccc2c(c1)OCCO2,0.1,94*,-1.1,-2.8,92*,0.1
Cc1ccccc1NC1c2ccccc2C(=O)N1Cc1ccco1 (stereo not drawn),0.8,25,.,-1.4,38,0.6
O=S(=O)(CC(CN1CCCC1)N1CCCC1)c1ccc2ccccc2c1 (stereo not drawn),.,.,2.7,1.1,.,.
COc1cccc(C(=O)CSc2nc3ccccc3n2CC(=O)N2CCOCC2)c1,0.3,68*,-0.37,0.039,17,0.8
O=C(CN1CCN(c2ccccc2F)CC1)c1ccc2cc[nH]c2c1,0.7,31,.,.,24,0.8
CCn1c(SCC(=O)N2c3ccccc3CC2C)nnc1-c1ccco1 (stereo not drawn),.,.,0.19,0.82,.,.
O=C(Nc1ccon1)c1cc2c(s1)CCCC2,0.7,26,0.35,-0.08,-2,1
N#Cc1c(-c2ccccc2)nc2n(-c3ccccc3)nc(C(=O)Nc3ccccc3)n2c1=O,0.6,41,-1.9,-1.1,20,0.8
Clc1ccc(OCCOCCN2CCCCC2)c(Br)c1,0.9,11,0.25,0.61,30,0.7
CCOC(=O)N1CCN(C(=O)c2cc3sccc3n2C)CC1,1.2,-17,-0.06,0.059,86*,0.1
NS(=O)(=O)c1ccc(CCNC2CC(=O)N(CCc3ccccc3)C2=O)cc1 (stereo not drawn),1.2,-15,0.06,0.4,-12,1.1
CCOC(=O)c1ccc(NC(=O)C(CC)(CC)C(=O)OCC)cc1,0.4,65*,-0.94,-0.95,77*,0.2
CCCCn1c(CCC(=O)O)ccc1-c1cccs1,0.8,25,.,-0.66,-5,1.1
CCOc1ccc(-c2nc(C#N)c(NC3CC3)o2)cc1,0.8,25,0.07,0.85,69*,0.3
COc1ccc(-c2c(C)nn(-c3ccccc3)c2N)cc1,1.1,-5,-1,0.46,17,0.8
CS(=O)(=O)N(CC(=O)Nc1ccccc1Sc1ccccc1)c1ccc(F)cc1,0.4,61*,-0.87,-3.6,28,0.7
Cc1onc(-c2c(F)cccc2Cl)c1C(=O)NC(=S)NC1CCS(=O)(=O)C1 (stereo not drawn),.,.,0.27,.,.,.
Cc1cc(C(=O)CSc2nnc(-c3ccccc3)n2Cc2ccc3c(c2)OCO3)c(C)n1C,1.1,-8,0.18,-0.046,13,0.9
Cc1ccccc1NC(=O)CCC(=O)OCC(=O)c1ccc(-c2ccccc2)cc1,1,3,1,0.027,-6,1.1
O=C(O)c1nn(-c2ccccc2)ccc1=O,1,1,-0.16,0.48,-2,1
Cc1ccc(Cl)cc1NC(=O)CSC(N)=O,0.7,27,0.75,-4.1,72*,0.3
O=c1c2cnn(-c3ccccc3Cl)c2ncn1Cc1cccnc1,0.9,10,1.1,0.31,53*,0.5
SMILES,CYP2C9 activ,CYP2C9 inhib,Pyk2 oligo antag,Cav3 T inh,CYP2C19 inhib,CYP2C19 act
COc1cc(-n2ccnc2SC)c(Cl)cc1Cl,1,4,0.11,-1.4,54*,0.5
Cc1ccc(S(=O)(=O)N(CC(=O)N/N=C/c2ccco2)Cc2ccccc2)cc1,0.6,42,-1.4,-1.5,36,0.6
COc1ccc(S(=O)(=O)N(C)CC(=O)Nc2cccc(C(C)=O)c2)cc1,0.6,38,-0.13,0.89,88*,0.1
CCC(c1nnnn1Cc1ccco1)N(CCN1CCOCC1)Cc1cc2cc(C)ccc2[nH]c1=O (stereo not drawn),0.8,15,1,.,20,0.8
Cc1cc(=O)n2[nH]c(-c3ccc(C(C)(C)C)cc3)cc2n1,1.1,-11,-0.76,0.18,45,0.5
CCOC(=O)c1[nH]c2cc(OC)c(OC)cc2c1NC(=O)CN(C)C1CCCCC1,0.8,21,-0.79,0.3,17,0.8
Cc1onc(-c2c(F)cccc2Cl)c1C(=O)NC1CCSC1=O (stereo not drawn),0.4,65*,1.5,-0.048,82*,0.2
CC(C)c1ccc(S(=O)(=O)N2CCN(CC(=O)Nc3ccc4c(c3)OCO4)CC2)cc1,0.8,19,0.35,-6.9*,12,0.9
